Bioassay records as filed in PubChem.
HPGD inh = qHTS Assay for Inhibitors of HPGD (15-Hydroxyprostaglandin Dehydrogenase); 15-hydroxyprostaglandin dehydrogenase [NAD(+)] (Homo sapiens), P15428; purified HPGD, NADH fluorescence kinetic, PGE2 substrate; Potency, µM, for the others: at the top dose activity change, negative = inhibition, most hits filed as inhibitors; 150,000 tested, 4.3% active; AID 894, 2007; note: potency is the fitted concentration of half-maximal effect
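20 nM HPGD preincubated 15 min at room temperature with compound in 50 mM Tris-HCl pH 8, 0.01% Tween 20. Started with 1 mM NAD+ and 30 uM prostaglandin E2; NADH fluorescence (360/450 nm) read 5 times over 30-s intervals, last minus first.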
ALDH1A1 inh = qHTS Assay for Inhibitors of Aldehyde Dehydrogenase 1 (ALDH1A1); Aldehyde dehydrogenase 1A1 (Homo sapiens), P00352; Purified ALDH1A1, NADH fluorescence, propionaldehyde substrate; Potency, µM (titrated, usually from 75.3 µM), for the others: at the highest dose activity, negative = inhibition, hits mostly inhibitors; 220,000 tested, 7.3% active; AID 1030, 2008;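 note: potency is the fitted concentration of half-maximal effect; plate controls were no enzyme wells and a reference inhibitor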
PNC inhibitor = High Content Assay for Compounds that inhibit the Assembly of the Perinucleolar Compartment; PC3M PTB-GFP, PNC prevalence imaging, 16 h; active compounds read low; activity change (PNC), negative = inhibition, % at 10 µM; 140,000 tested, 3.1% active; AID 2417, 2010;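 active = readout at or below -70, meaning at least 70% loss of cells showing the perinucleolar compartment, a nuclear body marking cancer cells; inconclusive = readout between -30 and a set limit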;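 note: plate controls were DMSO wells for no effect and camptothecin positive control wells for full effect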
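PC3M cells stably expressing PTB-GFP, 750–1000 cells/well, treated 16 h at 37 °C with compound (23 nl of library stock), in duplicate. After paraformaldehyde fixation and Hoechst stain, imaged at 20x; PNC prevalence scored by image analysis.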
KDM4E inh = qHTS Assay for Inhibitors of Human Jumonji Domain Containing 2E (JMJD2E) | JMJD2E catalytic domain, FDH-coupled NADH fluorescence (FDH is formaldehyde dehydrogenase) | Potency, µM (series often up to 57.1 µM), for the others: at the highest dose activity change, negative = inhibition, usual class: inhibitors | 230,000 tested, 1.6% active | AID 2147, 2009;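 note: potency is the fitted concentration of half-maximal effect; 0% = wells with enzyme and -100% = buffer wells without enzyme; nearly all actives have a fitted effect of over 50% in size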
Target sequence (B2RXH2 1-337 limits assumed): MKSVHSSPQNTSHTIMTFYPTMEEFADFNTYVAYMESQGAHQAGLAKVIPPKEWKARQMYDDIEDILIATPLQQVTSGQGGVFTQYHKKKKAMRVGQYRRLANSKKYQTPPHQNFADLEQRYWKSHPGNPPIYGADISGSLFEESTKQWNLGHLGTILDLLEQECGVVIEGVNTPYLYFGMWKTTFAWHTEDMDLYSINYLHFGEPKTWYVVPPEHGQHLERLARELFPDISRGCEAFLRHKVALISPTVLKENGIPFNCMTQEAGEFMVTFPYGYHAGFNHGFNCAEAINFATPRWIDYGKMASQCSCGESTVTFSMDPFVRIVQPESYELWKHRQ
Numbers without * were called inactive; ? = inconclusive; nt = no result shown; [ ] = dose if it differs, or a comment. Rows were chosen to be rich in hits. Some 11% of all compounds tested hit in one or more screens of this group. Unless noted, calls come from the whole dose curve; as a rule, active = well fitted inhibition curve with a large enough effect (not every such curve was filed as active); inconclusive = small, poorly fitted or top-dose-only effect, or another doubt; inactive = no such curve, though single readings can be large or run the other way. Unless noted, % is set by controls: 0 for no effect and ±100 for the full control effect.

SMILES | HPGD inh | ALDH1A1 inh | PNC inhibitor | KDM4E inh
CN(C)CCNS(=O)(=O)N(C)C | -4.1% | ? | nt | nt
O=[N+]([O-])c1ccc(-c2c[nH]c(=S)[nH]2)cc1 | nt | 0.501µM* | nt | 21.8%
COc1ccc(C(=O)N2CC3(CC(c4ccc(Cl)cc4)=NO3)C[C@H]2C(=O)NCC(N)=O)cc1 (some centres undefined) | -1.8% | 8.3% | 29.8 | 7.5%
CCc1nc2sc3ccccc3c(=O)c2c(=O)n1Cc1ccco1 | -4.9% | ? | -28.0 | 2.6%
Clc1ccc(OCCCc2nc(-c3ccncc3)no2)c(Cl)c1 | 28.2µM* | -3.8% | 3.6 | -2.9%
CCN(CC)C(=O)CC(c1ccc(F)cc1)c1ccc(OC(C)C)cc1 (centres undefined) | -13.9% | -10.1% | ? | 12.5%
COc1ccc2c(c1)CC(C1(O)C(=O)Nc3ccccc31)C2=O (centres undefined) | -0.9% | 31.6µM* | 10.5 | 4.1%
COc1ccc(OCC(=O)NC(=S)N2CCCc3ccccc32)cc1 | -15.9% | 8.91µM* | ? | ?
COc1ccc(S(=O)(=O)Nc2ccc3c(c2)COC3=O)cc1OC | -10.7% | 1.8% | ? | 9.5%
O=C1CC(N2CCN(c3ccccc3Cl)CC2)C(=O)N1c1ccc(F)cc1 (centres undefined) | -4.7% | -5.6% | ? | 4.3%
Cn1c(=O)c2c(nc(N3CCCCCC3)n2CCSc2nc3ccccc3o2)n(C)c1=O | -8.5% | 4.47µM* | ? | 4.3%
CC(O)CNC(=O)Cc1cc(=O)[nH]c(=O)[nH]1 (centres undefined) | nt | nt | nt | 3.5%
O=C(CCSc1ccccc1)NCCSCc1ccccc1 | 14.1µM* | ? | -26.5 | 5.1%
Cn1c(=O)c2c(nc(CN3CCC(C(N)=O)CC3)n2Cc2c(F)cccc2Cl)n(C)c1=O | -2.5% | ? | 54.3 | -0.9%
COc1ccc(-c2coc3c(OC)c(OC)cc(O)c3c2=O)cc1 | -12.4% | ? | nt | -7.5%
NNC(=O)CSCc1nc(-c2ccccc2)cs1 | nt | -4.2% | nt | 4.5%
O=S(=O)(c1ccccc1)N1CCN(C2CCCCCCC2)CC1 | -9.7% | ? | -6.7 | 4.6%
N=C(N)c1ccc(Cl)cc1 | nt | 4.2% | nt | 9.2%
CCOC(=O)C1CCc2sc(N)c(C#N)c21 (centres undefined) | -15.6% | ? | -135.3* | ?
c1ccc2c(Nc3nc4c(s3)CCCC4)cccc2c1 | ? | ? | 75.0 | ?
CCC(OC(=O)c1nsc(Cl)c1Cl)C(=O)NCc1cccs1 (centres undefined) | 25.1µM* | 2.9% | -20.2 | -6.6%
CCCc1cc(C(N)=O)c(NC(=O)c2ccco2)s1 | ? | ? | 8.6 | ?
CCn1c(SCC(=O)NCc2ccco2)nnc1-c1c[nH]c2ccccc12 | -18.4% | -8.1% | 12.8 | 7.8%
COc1cc(S(=O)(=O)N(Cc2ccc(C)cc2)Cc2ccco2)ccc1-n1cnnn1 | -9.5% | 12.6µM* | 16.5 | -0.5%
COc1ccc(C)cc1NC(=O)CN1CCN(S(=O)(=O)c2ccc(Br)cc2)CC1 | -10.0% | 0.159µM* | -27.9 | -0.4%
SMILES | HPGD inh | ALDH1A1 inh | PNC inhibitor | KDM4E inh
CCN(CC)S(=O)(=O)c1cc(C)ccc1SC | -4.3% | 0.1% | 42.8 | 6.1%
O=C(NCCN1CCCCC1)c1ccc(Cc2nc3ccccc3[nH]2)cc1 | -6.2% | 6.3% | nt | nt
Cc1ccc(-c2cc(C(=O)N3CCCc4ccccc43)no2)cc1 | nt | ? | nt | -2.3%
CCSCc1nnc(SCC(=O)Nc2ccc(OC)cc2)n1C | nt | ? | nt | -27.9%
Cc1cc(C)c(C#N)c(SCCS(=O)(=O)Cc2ccccc2)n1 | -17.3% | 6.31µM* | 32.4 | -0.7%
Cc1nc(SCC(=O)Nc2nc3ccccc3s2)c(C#N)c(C)c1C | 28.2µM* | ? | 15.8 | ?
COc1ccc(C(=O)OC2CCN(c3ncc(C(F)(F)F)cc3Cl)CC2)cc1 | -16.3% | 2.0% | -2.0 | -8.6%
O=C1C=CC2=C3c4cc(O)c(O)cc4CC3(O)COC2=C1O (centres undefined) | 25.1µM* | ? | nt | 2µM*
